Records with an inconclusive call do not appear. The source made the active and inactive calls. The call rests on the fitted dose curve; in most records, active means well fitted curve in the direction sought with a large enough effect in the signal ratio, with a control signal flat (not every such curve was filed as active); inconclusive means small, poorly fitted or top-dose-only effect, or effect the other way, or a change in a side signal; inactive means no such curve, though single readings can be large or run the other way; the % refers to the signal ratio.

The target of the assay is Tyrosine-protein phosphatase non-receptor type substrate 1 (Homo sapiens) + Leukocyte surface antigen CD47 (Homo sapiens) (UniProt P78324+Q08722). As to the kind of experiment: CD47-SIRPalpha protein protein interaction - LANCE assay qHTS validation (AID 1347057). The settings on record: Recombinant CD47-His / biotin-SIRPalpha, TR-FRET ratio; series mostly up to 38.3 µM. From the text: SIRPalpha is a myeloid cell expressed immunomodulatory receptor that binds the tumor expressed immune checkpoint CD47. Therapeutic disruption of this interaction leads to immune-mediated tumor rejection. This assay was used to quantitate CD47-SIRPalpha binding biochemically and evaluate chemical libraries for novel CD47-SIRPalpha inhibitors. To recapitulate the biological interaction of CD47 and SIRPalpha, we designed expression constructs to produce their recombinant, soluble, extracellular interaction domains. CD47 was produced with an N-terminal 6His tag. SIRPalpha was produced with an N-terminal Avi-Tag for site-specific biotin incorporation. The CD47-SIRPalpha interaction was measured by TR-FRET using affinity tag linked reagents (anti-6His-Eu donor and streptavidin-APC acceptor). SIRPalpha without biotin incorporation was used as a positive control inhibitor.
Tyrosine-protein phosphatase non-receptor type substrate 1 (Homo sapiens) + Leukocyte surface antigen CD47 (Homo sapiens), sequence (P78324 whole entry, looked up): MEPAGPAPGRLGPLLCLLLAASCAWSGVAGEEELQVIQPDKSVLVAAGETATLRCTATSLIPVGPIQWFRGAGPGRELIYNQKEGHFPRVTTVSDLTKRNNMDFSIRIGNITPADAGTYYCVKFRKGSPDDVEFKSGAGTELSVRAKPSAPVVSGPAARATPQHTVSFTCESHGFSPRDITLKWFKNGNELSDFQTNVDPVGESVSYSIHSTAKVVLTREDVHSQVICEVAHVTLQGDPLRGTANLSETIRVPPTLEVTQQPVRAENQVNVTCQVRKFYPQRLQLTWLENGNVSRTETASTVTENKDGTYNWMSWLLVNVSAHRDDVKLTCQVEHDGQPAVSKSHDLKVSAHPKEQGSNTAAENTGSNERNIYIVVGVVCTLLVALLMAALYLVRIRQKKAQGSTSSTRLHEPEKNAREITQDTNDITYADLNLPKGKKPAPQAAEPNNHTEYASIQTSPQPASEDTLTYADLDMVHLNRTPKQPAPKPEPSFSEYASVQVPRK
Tyrosine-protein phosphatase non-receptor type substrate 1 (Homo sapiens) + Leukocyte surface antigen CD47 (Homo sapiens), sequence (Q08722 whole entry, looked up): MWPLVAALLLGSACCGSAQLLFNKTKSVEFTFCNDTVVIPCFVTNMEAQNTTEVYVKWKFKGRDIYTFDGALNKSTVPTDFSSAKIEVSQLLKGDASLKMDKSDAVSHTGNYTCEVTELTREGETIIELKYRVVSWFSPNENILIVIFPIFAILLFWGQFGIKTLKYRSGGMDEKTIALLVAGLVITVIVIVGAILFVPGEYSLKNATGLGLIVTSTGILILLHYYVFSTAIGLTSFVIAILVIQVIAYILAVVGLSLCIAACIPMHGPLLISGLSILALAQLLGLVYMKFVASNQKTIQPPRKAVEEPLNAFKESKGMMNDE
PROTOCOL TABLE (as described by Miller, T. et al. 2019)
SEQUENCE No. (e.g., 1, 2, 3, etc.); […] (e.g., Cells, Incubation, Reagent, etc.); VALUE and DESCRIPTION.
1a. Reagent. 3 uL CD47-His (12.5 nM) and Anti-His Eu Donor reagent (3 nM) added to respective wells in Assay buffer; white/solid bottom high base, med bind 1536-well plates (Greiner 789075)
1b. Reagent. 2 uL Assay buffer negative control for background fluorescence
2. Reagent. 23 nL library compounds (7-pt, 1:4 intraplate titration series) or DMSO control transferred by Pin Tool
3. Centrifuge. Centrifuge plate for 30 s at 1000 RPM
4. Incubation.#Incubate reagents at room temperature for 30 min, protected from light
5. Reagent. 2 uL SIRPalpha-biotin (100 nM) in Assay buffer
6. Incubation.#Incubate reagents at room temperature for 30 min, protected from light
7. Reagent. 1 uL SAV-APC (26 nM) acceptor reagent added to respective wells
8. Centrifuge. Centrifuge plate for 30 s at 1000 RPM
9. Incubation. Incubate reagents at room temperature for 30 min, protected from light
10. Detector. Measure Top TR-FRET on EnVision (Eu/APC filter set); calculate ratio Ch1/Ch2
1. Assay buffer composition.#Phosphate buffered saline (PBS; 10 mM Phosphate, 137 mM NaCl, and 2.7 mM KCl; pH 7.4), 0.05% IGEPAL CA-630
2. 23nL of […] library compounds (7 plates) or DMSO vehicle control transferred to 9 Greiner white/solid bottom high base, TC plates in 7 interplate 1:5 titrations (see Yasgar, A. et al. 2008) with Pintool. Two of the 9 plates are DMSO-only in compound field at beginning and end of compound library-treated plates.
10. Detector settings#Mirror = LANCE/DELFIA Dual Enh; Ex. Filter = UV2[TRF] 320; Em. Filter = APC 665; 2nd Em. Filter = Europium 615; Measurement h = 6.5; Ex. light (%) = 100; Delay = 60 us; Window t = 100 us; No. Seq. windows = 1; Time between flashes = 2000us; No. of flashes = 100; No. of flashes for 2nd detector = 100; Calculation: "Ratio Ch1/Ch2"
For orientation: In TR-FRET formats the signal depends on donor and acceptor labels being close together.
`O=C1CCC(N2C(=O)c3ccccc3C2=O)C(=O)N1` (stereo not given): the outcome was inactive.
As for `O=C1CCc2cc(OCCCCc3nnnn3C3CCCCC3)ccc2N1`, the outcome was inactive.
To `CC(C)C[C@H](NC(=O)[C@@H](O)[C@H](N)Cc1ccccc1)C(=O)O` belongs “inactive”.
To `Cc1cccc(-c2[nH]c(C(C)(C)C)nc2-c2ccc3nccnc3c2)n1` belongs “inactive”; to `Cn1cnc([N+](=O)[O-])c1Sc1ncnc2nc[nH]c12`, “inactive”; to `CC(C)(C)NCC(O)c1ccc(O)c(CO)c1` (stereo not given), “inactive”.
As to `O=c1[nH]cnc2[nH]ncc12`, the outcome was inactive.
To `CCc1cncnc1N1CCN(Cc2nc3ccc(C(F)(F)F)cc3[nH]2)CC1` belongs “inactive”.
`O=c1n(CCCN2CCN(c3cccc(Cl)c3)CC2)nc2ccccn12`: the outcome was inactive.
To `O=NN(CCCl)C(=O)NCCCl` belongs “inactive”.
The same measure for `Oc1ccc(C2CNCCc3c2cc(O)c(O)c3Cl)cc1` (stereo not given): “inactive”.
The same measure for `OC(CCN1CCCCC1)(c1ccccc1)C1CC2C=CC1C2` (stereo not given): “inactive”; for `C1COC(NC(C2CC2)C2CC2)=N1`: “inactive”.
In the case of `CNC[C@H](O)c1cccc(O)c1`, the result was inactive.
The same measure for `NC[C@H](O)c1ccc(O)c(O)c1`: “inactive”.
To `CC(=O)Oc1ccccc1C(=O)O` belongs “inactive”; to `N[C@@H]1CONC1=O`, “inactive”; to `CC(C)NCC(O)COc1ccc(COCCOC(C)C)cc1` (stereo not given), “inactive”.
With `Nc1nc2ccc(OC(F)(F)F)cc2s1`, the result was inactive.
To `CCC(C)N(C)C(=O)c1cc2ccccc2c(-c2ccccc2Cl)n1` (stereo not given) belongs “inactive”; to `Nc1nc2c(ncn2COCCO)c(=O)[nH]1`, “inactive”; to `NS(=O)(=O)c1cc2c(cc1Cl)NC=NS2(=O)=O`, “inactive”.
To `NC(N)=NC(=O)c1nc(Cl)c(N)nc1N` belongs “inactive”.
To `CCCc1nn(C)c2c(=O)[nH]c(-c3cc(S(=O)(=O)N4CCN(C)CC4)ccc3OCC)nc12` belongs “inactive”.
On to `Cc1cc2c(C(C)C)c(O)c(O)c(C=O)c2c(O)c1-c1c(C)cc2c(C(C)C)c(O)c(O)c(C=O)c2c1O`, for which the outcome was inactive.
The same measure for `O=C(Nc1nc2ccccc2n1CCN1CCOCC1)c1cccc([N+](=O)[O-])c1`: “inactive”.
As to `O=C(O)COCCN1CCN(C(c2ccccc2)c2ccc(Cl)cc2)CC1` (stereo not given), the outcome was inactive.
Turning to `NCCCC(N)(C(=O)O)C(F)F` (stereo not given), the result was inactive.
To `Cc1ccccc1C(OCCN(C)C)c1ccccc1` (stereo not given) belongs “inactive”; to `CCOC(=O)N1CCC(=C2c3ccc(Cl)cc3CCc3cccnc32)CC1`, “inactive”.
To `CCOC(=O)C1=C[C@]2(CC)CCCN3CCc4c(n1c1ccccc41)[C@@H]32` belongs “inactive”.
As to `CCCC(CCC)C(=O)O`, the outcome was inactive.
The same measure for `Clc1cccc(Cl)c1NC1=NCCN1`: “inactive”.
The same measure for `Cc1[nH]c(=O)c(C#N)cc1-c1ccncc1`: “inactive”.
To `CC(C[N+](C)(C)C)OC(N)=O` (stereo not given) belongs “inactive”; to `CCCCNc1cc(C(=O)O)cc(S(N)(=O)=O)c1Oc1ccccc1`, “inactive”.
As for `CCn1cc(C(=O)O)c(=O)c2cc(F)c(N3CCNC(C)C3)c(F)c21` (stereo not given), the outcome was inactive.
To `Cc1cnc(NC(=O)C2=C(O)c3ccccc3S(=O)(=O)N2C)s1` belongs “inactive”.
Consider `NCCc1ccc(O)c(O)c1`, for which the result was inactive.
The same measure for `Cc1oncc1C(=O)Nc1ccc(C(F)(F)F)cc1`: “inactive”.

These data come from PubChem BioAssay (NCATS).
